# Reference: PubChem BioAssay (NCI)
# The panel holds about 83,000 compounds, 20% with a hit somewhere; the sample as a whole holds those more often.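 Testing used 96-well plates and a 48-hour single-concentration exposure. Example: -40 means 40% of the starting cells died.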 A number with no mark means an inactive call. Calls of active or inactive are those of the source.
# System: TK-10 renal
# Experiment: NCI-60 one-dose screen, 48 h (100 = growth as untreated, 0 = no growth, -100 = all killed)
# Settings: 10 µM unless noted
# Procedure: Growth inhibition of the TK-10 human tumor cell line is measured as a screen for anti-cancer activity. Cells are grown in 96 well plates and exposed to the test compound for 48 hours. Compounds are tested at a single concentration, which is 10^-5 M for most compounds. The reported endpoint is percent growth (GI% or GIPRCNT), where numbers from 0 - 100% represent growth inhibition, and numbers from -100% - 0 represent cell death. For example, a value of 40 represents 60% growth inhibition. A value of 0 means no net growth occurred over the course of the experiment. A value of -40 indicates 40% of cells at the beginning of the experiment died by the end of the experiment. A value of -100 means all cells are dead at the end of the experiment.
# NCI-60 Human Tumor Cell Lines Screen was performed using the standard one-dose NCI protocol, which is described in more detail at https://dtp.cancer.gov/discovery_development/nci-60/default.htm.
# Compounds with GIPRCNT values below 10 were considered active. Activity score was based on GIPRCNT using the following formula: […]
# Score is 0 for GIPRCNT values of 100 or above, 50 for GIPRCNT values of 0, and 100 for GIPRCNT values of -100.
row,Structure (SMILES),growth
1,Cc1ccc(-c2cc3nc(C(Cl)Cl)nc(-c4ccco4)n3n2)cc1,29.2%
2,COc1ccc(C(=O)Nc2ncc(Cc3ccccc3Cl)s2)cc1,64.3%
3,CC(=O)c1nnn(-c2c(C(=O)n3nc(C)cc3C)sc(=S)n2-c2ccccc2)c1C,138%
4,COc1ccc(/C=C(\C#N)C(=O)N2c3ccccc3Sc3ccc(SC)cc32)cc1F,97.1%
5,CC1(C)CC[C@]23CC[C@]4(C)[C@H](CC[C@@H]5[C@@]6(C)CCCN(CO)C(C)(C)[C@@H]6CC[C@]54C)[C@H]2[C@H]1OC3,129%
6,CCOC(=O)C1=NNC(c2ccc(Cl)cc2)C1C(=O)N1C(=S)NC(=O)C1CC(C)C (stereo not given),164%
7,C#CCC#CCN1CCC[C@H]1C(=O)NCC(=O)OC,99.4%
8,CC(C)(C)CC(C)(C)n1nnnc1C(Nc1nccs1)c1cc2cccc3ccc4cccc1c4c32 (stereo not given),108%
9,N#Cc1c(-c2cccs2)cc(-c2cnccn2)nc1SCC(=O)Nc1ccc(Br)cc1,83%
10,CN1CCC(n2cc(Nc3ncc4c(=O)n(-c5c(Cl)cccc5Cl)cc(Br)c4n3)cn2)CC1,47%
11,O=C1C(c2ccccc2)=C(N2CCc3ccccc32)OC1(Cl)Cl,27.6%
12,NC(N)=Nc1ccc(Oc2cccc(Nc3ccc(Cl)c(C(F)(F)F)c3)c2)cc1,82.6%
13,O=S(=O)(NCCCNc1nccc(-c2[nH]c(-c3ccccc3)nc2-c2ccc(Cl)c(O)c2)n1)c1cccc2ccccc12,49.7%
14,CCc1cccc2c3c(sc12)C(c1ccc(Cl)cc1)C(C#N)=C(/N=C/c1ccc(Cl)cc1)O3 (stereo not given),56.4%
15,CC(Nc1c(C#N)cnc2ccc(-c3cnc(N)nc3)cc12)c1ccccc1 (stereo not given),-20.7% (active)
16,CS(=O)(=O)Nc1cc(-c2ccc3ncc(C#N)c(N[C@H](CO)c4ccccc4)c3c2)cnc1Cl,34.8%
17,Clc1ccc(N/N=c2/oc3ccccc3cc2-c2cc3ccccc3[nH]2)cc1,145%
18,Cc1cc(S(=O)(=O)N(C)C)cc(NCC(=O)NC(=O)NCC(C)C)c1C,68.2%
19,CC(C)c1ccc(NCc2cn(-c3ccc(C(=O)O)cc3)nc2-c2cc(C(F)(F)F)cc(C(F)(F)F)c2)cc1,118%
20,CC(=O)C1=C(C)NC(NNC(N)=S)=NC1c1ccccc1 (stereo not given),56.8%

row,Structure (SMILES),growth
1,CCCCCCCn1cc2c(NCCc3ccccc3)ncnc2n1,119%
2,C#CC(=O)N(c1ccc(OC)cc1OC)C(C(=O)NCC(=O)OCC)c1cccs1 (stereo not given),105%
3,N#Cc1c(-c2cccs2)cc(-c2cnccn2)nc1SCC(=O)c1ccc(F)cc1,89.3%
4,O=S(=O)(Nc1ccc2c(c1)OCO2)c1ccc(-c2cnc(C3CC3)o2)cc1,73.8%
5,COc1ccc(CCN2C(=O)CSC2=S)cc1,65.1%
6,COc1ccc(/C=N/NC(=O)c2cn(C3CC3)c3c(OC)c(N4CC5CCCNC5C4)c(F)cc3c2=O)cc1 (stereo not given),116%
7,COC(=O)c1[nH]nc2c1C1(C(=O)c3cccc4cccc1c34)C(C#N)=C(N)O2 (stereo not given),122%
8,CC(=O)O[C@@H]1C(=O)N(c2cnccn2)[C@H]1c1ccccc1[N+](=O)[O-],79.3%
9,N#C/C(=C\c1ccc(-c2ccc(Cl)cc2Cl)o1)c1ccc(F)cc1,138%
10,Cc1nc(-c2ccccc2O)ccc1C(=O)N=Nc1c(O)[nH]c2ccc(Br)cc12,167%
11,CCc1nn2c(C)cc(C)nc2c1Cc1ccc(/C=C/CN2CCN(CCOCCOCCN3CCN(C/C=C/c4ccc(Cc5c(CC)nn6c(C)cc(C)nc56)cc4)CC3)CC2)cc1,103%
12,COc1ccc([C@@H]2c3[nH]c4ccccc4c3C[C@H]3C(=O)N(C4CCN(CC5CCCCC5)CC4)CC(=O)N23)c(OC)c1,98.2%
13,C=C(C=O)[C@@H]1CC[C@]2(C)[C@H](CC=C3[C@H]4[C@@H](C)[C@H](C)CC[C@]4(C(=O)OC)CC[C@]32C)[C@@]1(C)CCC#N,35.7%
14,C=C(C)[C@@H]1CC[C@]2(COP(=O)(OCC)OCC)CC[C@]3(C)[C@H](CC[C@@H]4[C@@]5(C)CCCNC(C)(C)[C@@H]5CC[C@]43C)[C@@H]12,58.9%
15,CC1(C)CC[C@]2(C(=O)N3CCOCC3)CC[C@]3(C)C(=CC[C@@H]4[C@@]5(C)C/C(=C/c6ccco6)C(=O)C(C)(C)[C@@H]5CC[C@]43C)[C@@H]2C1,75.8%
16,CC[C@]12C=CCN3CC[C@@]4(c5cc(NC(=O)COc6cc(O)c7c(=O)cc(-c8ccccc8)oc7c6)c(OC)cc5N(C)[C@H]4[C@@](O)(C(=O)OC)[C@@H]1OC(C)=O)[C@@H]32,-45.5% (active)
17,CCCCCc1ccc(S(=O)(=O)Nc2cccc(-c3csc(NC(=O)CN4CCN(CCO)CC4)n3)c2)cc1,113%
18,CC(=O)c1ccc(Nc2nc(SCC(C)C)nc(-c3ccc(F)cc3)c2C#N)cc1,123%
19,COc1cc(-c2nn(C(C)(C)C)cc2-c2ccnc(NCCCNS(=O)(=O)c3ccccc3)n2)ccc1Cl,66%
20,COc1cc(Nc2c(C#N)cnn3cc(-c4cnn(CC(C)(C)O)c4)cc23)ccc1Cl,23.3%
